# Sa RN4220 lethal: kills Staphylococcus aureus RN4220 | S. aureus RN4220 growth, OD600, 16 h | inhibition, % (no concentration beside the values) | 330,000 tested, 0.33% active; in the data active = inhibition above about 85%
# ugtP null kill: kills S. aureus RN4220 lacking UgtP; S. aureus RN4220 ugtP deletion, OD600 growth, 16 h; growth inhibition, % (test concentration not listed); 330,000 tested, 0.54% active; in the data active = growth inhibition above about 68%
# PrP UTR inh: suppresses PrP 5' UTR mRNA reporter expression | cell-based PrP 5' UTR mRNA reporter, plate reader | AID 488862 | inhibition, % (no concentration beside the values) | 340,000 tested, 0.35% active; in the data active = inhibition above about 52%
# PrPC surface inh: inhibitors of human cell surface prion protein PrPC | TR-FRET read-out | inhibition, % at 13.8 µM | 370,000 tested, 0.43% active; in the data active = inhibition above about 24%
# CCHF vOTU inh-1: blocks the CCHF virus ovarian tumor domain protease; CCHFV vOTU protease, Pep-AMC fluorescence; inhibition, % at 11.5 µM; 370,000 tested, 0.55% active; AID 651958
# PfHsp40 rescue: restores yeast growth despite PfHsp40 toxicity | 340,000 tested, 0.68% active | growth rescue, % at 12.5 µM | AID 504582 | S. cerevisiae expressing PfHsp40, growth rescue, ATP luminescence; in the data active = growth rescue above about 28%, passing the limit was not always enough;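 note: yeast W303a lacking pdr1 and pdr3 grown in galactose medium; growth measured after three days at 30 °C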
# CCHF vOTU inh-2: CCHFV vOTU protease inhibition, confirmation; Recombinant CCHFV vOTU, Pep-AMC fluorescence; inhibition, % at 11.5 µM; shares compounds with CCHF vOTU inh-1; AID 686976; 1,900 tested, 17% active
# Numbers stand for hits; i = inactive; nt = no result given. The list is not random: actives were taken first. Their share in the collection is about 2.1%. Cut-off read from the data, not from the text of the source, unless noted: active = inhibition above about 30%; inactive = the rest.
SMILES,Sa RN4220 lethal,ugtP null kill,PrP UTR inh,PrPC surface inh,CCHF vOTU inh-1,PfHsp40 rescue,CCHF vOTU inh-2
O=C(CN1C(=O)c2ccccc2C1=O)c1ccccc1,i,i,i,i,i,i,nt
Cc1ccc(NC(=O)/C=C/c2cccc(C(F)(F)F)c2)cc1,i,i,i,i,i,i,nt
O=C1O[C@@H](c2ccc(O)cc2)Cc2cccc(O)c21,i,i,i,i,i,i,nt
COc1cc(C2CC=C(C(=O)O)C(c3ccc(F)cc3)N2S(=O)(=O)c2ccc(C)cc2)cc(OC)c1OC (stereo not drawn),i,i,nt,nt,nt,nt,nt
CC12CCC(CC1=N/N=C1/NC(=O)/C(=C\c3cccc(Br)c3)S1)C2(C)C (stereo not drawn),i,i,nt,nt,nt,nt,nt
O=C(C1COc2ccccc2O1)N1CCN(c2ccccc2O)CC1 (stereo not drawn),i,i,i,i,i,i,nt
O=C1NC(=S)S/C1=C\c1cc(Cl)cc(Cl)c1O,i,i,i,i,30,i,i
CN(C)c1ncc(C2=C(Cl)C(=O)C(N3CCCC3)=C(Cl)C2=O)s1,i,i,i,i,61.6,i,48.9
CCc1ccc([C@H]2C(C(=O)O)=C[C@@H](CC3CCCC3)N2S(=O)(=O)c2ccc(C)cc2)cc1,i,i,i,i,47.4,i,i
FC(F)(F)c1ccc(CNCCc2ccc3c(c2)OCO3)cc1,i,i,i,i,29.6,i,i
CC(=O)N(/N=C1\Sc2ccccc2C1=O)c1ccccc1C,nt,nt,i,i,47,i,38
COC(=O)C1C[C@@]2(O)C(O)C(O)C(O)CC2N1Cc1ccc(Cl)cc1 (stereo partly drawn),i,i,nt,nt,nt,nt,nt
O=C(c1ccc2nc(-c3ccco3)c(-c3ccco3)nc2c1)N1CCC2(CC1)OCCO2,i,i,i,nt,nt,i,nt
CCOC(=O)C1C2COc3ccc(Cl)cc3C2N2C(=O)c3cc(Br)ccc3NC(=O)[C@@]12C (stereo partly drawn),i,i,nt,nt,nt,nt,nt
CCN(C[C@H]1N[C@@](CC)(C(=O)OC)[C@H]2C(=O)N(Cc3ccccc3)C(=O)[C@@H]12)S(=O)(=O)c1ccc(OC)cc1,i,i,i,i,33,i,i
COC(=O)[C@]12C[C@H](CC(=O)NCc3cccc(C(F)(F)F)c3)C(=O)N(CCC3=CCCCC3)C1=C[C@H](C(C)(C)C)O[C@@H]2C,nt,nt,nt,i,i,nt,nt
COc1cc(C=C2NC(=O)NC2=O)cc(Br)c1OCc1ccccc1,i,i,nt,nt,nt,nt,nt
COc1cccc(Nc2nc(C(N)CC(C)C)cs2)n1 (stereo not drawn),nt,nt,nt,i,i,nt,nt
O=C(NN=Cc1ccco1)c1cccc(N2CCCC2=O)c1,i,i,nt,nt,nt,nt,nt
CC(=O)Nc1ccc(S(=O)(=O)NC2=C(N3CCN(c4ccc(F)cc4)CC3)C(=O)c3ccccc3C2=O)cc1,i,i,i,i,76.9,i,69.1
O=C(COC(=O)Cc1ccc(Cl)cc1Cl)NC1CC1,i,i,i,i,32,i,i
O=S(=O)(Nc1ccc(Cl)c(C(F)(F)F)c1)c1cnc[nH]1,i,i,i,i,32,i,i
CCCCOCCCNC(=O)C[C@H]1C[C@@]2(C(=O)OC)C(=C[C@H](C(C)(C)C)O[C@@H]2C)N(Cc2ccc3c(c2)OCO3)C1=O,nt,nt,nt,i,37.4,nt,i
CC(=O)N(C)c1ccc(N=Cc2cc3c(cc2[N+](=O)[O-])OCO3)cc1,i,i,i,i,34,i,31
O=C(/C=C/c1cccc(F)c1)Nc1ccc(S(=O)(=O)Nc2ncccn2)cc1,i,i,i,i,i,i,nt
SMILES,Sa RN4220 lethal,ugtP null kill,PrP UTR inh,PrPC surface inh,CCHF vOTU inh-1,PfHsp40 rescue,CCHF vOTU inh-2
O=C(Nc1ccc(-c2nc3ccccc3[nH]2)cc1)c1ccc2c(c1)OCO2,i,i,i,i,36.1,i,i
CC1CCCC(=NNS(=O)(=O)c2ccccc2)C1 (stereo not drawn),i,i,nt,nt,nt,nt,nt
Cc1ccc2c(c1C)-c1c(ccc(C)c1C)C(=O)C2=O,nt,nt,i,i,75,171,72
O=C1Cc2ccccc2C(=O)N1OCc1ccc(Cl)cc1Cl,nt,nt,i,i,36,i,i
O=Cc1ccc(OCc2cccc(C(F)(F)F)c2)cc1O,i,i,i,i,i,i,nt
CCOC(=O)C1(CCCc2ccccc2)CCN(C(=O)CSC)CC1,i,i,i,i,i,i,nt

# Screens: PubChem BioAssay, several laboratories
